The structures appear in SMILES notation. Inconclusive results are not listed. A call without a number means that no potency is given here. Calls of active or inactive are those of the source. The call rests on the fitted dose curve; in most records, active means well fitted inhibition curve with a large enough effect; inconclusive means small, poorly fitted or top-dose-only effect; inactive means flat fitted curve, though single readings scatter.

From PubChem BioAssay (NCATS) come the findings set out here.
Potency means the concentration at half of the fitted maximal effect.

The test system of the assay is AS120. The assay is described as follows: qHTS profiling for inhibitors of Plasmodium falciparum proliferation (AID 504749). Further: nearly all actives have a fitted effect of over 60% in size. The conditions noted are these: P. falciparum in erythrocytes, SYBR Green DNA, 72 h; series mostly up to 28.7 µM. The essentials: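 Fluorescence of SYBR Green-bound parasite DNA, read at 485/535 nm, served as the growth measure. Infected erythrocytes were cultured with compound 72 h; artemisinin (0.29 uM) and DMSO wells defined the normalization range.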
(In general: qHTS replaces the single test concentration by a dilution series.)
With `S=P(N1CC1)(N1CC1)N1CC1`, the Potency result was “inactive”.

With `COc1cc([C@@H]2c3cc4c(cc3[C@H](O)[C@H]3COC(=O)[C@H]23)OCO4)cc(OC)c1OC`, the Potency was 5.01 µM (active).

In the case of `COc1ccc(-c2ccc3cc(C(=O)O)ccc3c2)cc1C12CC3CC(CC(C3)C1)C2`, the Potency entry was “inactive”.

As to `COC(=O)Nc1nc2ccc(C(=O)c3ccccc3)cc2[nH]1`, the Potency entry was “inactive”.

Regarding `COc1ccc2cc3[n+](cc2c1OC)CCc1cc2c(cc1-3)OCO2`, the Potency was 1.26 µM (active).

Regarding `CNNCc1ccc(C(=O)NC(C)C)cc1`, the Potency entry was “inactive”.

`N=C(N)c1ccc(OCCCCCOc2ccc(C(=N)N)cc2)cc1`: the Potency is 0.891 µM (active).

As for `Oc1c(Cl)cc(Cl)c2cccnc12`, the Potency is 11.2 µM (active).

With `CCc1cc(C(N)=S)ccn1`, the Potency entry was “inactive”.

For the compound `COc1cc2c(Nc3ccc(Br)cc3F)ncnc2cc1OCC1CCN(C)CC1`, the Potency is 3.16 µM (active).

`COC(=O)Nc1nc2ccc(Sc3ccccc3)cc2[nH]1`: the Potency result was “inactive”.

For the compound `C1CCC(C(CC2CCCCN2)C2CCCCC2)CC1` (configuration not stated), the Potency is 7.94 µM (active).

Turning to `CC(C)Cn1cnc2c(N)nc3ccccc3c21`, the Potency entry was “inactive”.

For the compound `CC(C)(Sc1cc(C(C)(C)C)c(O)c(C(C)(C)C)c1)Sc1cc(C(C)(C)C)c(O)c(C(C)(C)C)c1`, the Potency entry is “inactive”.

On to `COc1cc(NCc2ccc3nc(N)nc(N)c3c2C)cc(OC)c1OC`, for which the Potency was 1 µM (active).

Consider `CCCCOc1ccc(CC(=O)NO)cc1`, for which the Potency was 3.55 µM (active).

Take `Cc1nnc(NS(=O)(=O)c2ccc(N)cc2)s1`: the Potency result is “inactive”.

For the compound `Nc1nc(N)c2nc(CNc3ccc(C(=O)NC(CCC(=O)O)C(=O)O)cc3)cnc2n1` (configuration not stated), the Potency entry was “inactive”.

For the compound `CNC(=O)c1cc(Oc2ccc(NC(=O)Nc3ccc(Cl)c(C(F)(F)F)c3)cc2)ccn1`, the Potency was 10 µM (active).

In the case of `CCc1c2c(nc3ccc(OC(=O)N4CCC(N5CCCCC5)CC4)cc13)-c1cc3c(c(=O)n1C2)COC(=O)[C@]3(O)CC`, the Potency entry was “inactive”.

As for `CC(C)NCC(O)c1ccc(NS(C)(=O)=O)cc1` (configuration not stated), the Potency entry was “inactive”.

Take `CC(C)OC(=O)C(C(=O)OC(C)C)=C1SC=CS1`: the Potency entry was “inactive”.

For `CC[C@H](C)C(=O)O[C@H]1C[C@@H](C)C=C2C=C[C@H](C)[C@H](CC[C@@H]3C[C@@H](O)CC(=O)O3)[C@H]21`, the Potency result was “inactive”.

Regarding `O=c1cc(O)c(Cl)c[nH]1`, the Potency result was “inactive”.

`CC(=O)Oc1ccccc1C(=O)Nc1ncc([N+](=O)[O-])s1`: the Potency result is “inactive”.

Take `COc1ccc(C(=O)CC(=O)c2ccc(C(C)(C)C)cc2)cc1`: the Potency result is “inactive”.

`CNC1CCCN(c2c(F)cc3c(=O)c(C(=O)O)cn(C4CC4)c3c2OC)C1` (configuration not stated): the Potency entry was “inactive”.
